According to PubChem BioAssay AID624341 (National Center for Advancing Translational Sciences (NCATS), 2012):
Activity calls are given as the source filed them.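 Rule for the calls: active = potency half-inhibition concentration of 75 µM or lower; inconclusive = potency above 75 µM but under 100 µM; inactive = potency of 100 µM or higher.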

These compounds were tested against Ubiquitin carboxyl-terminal hydrolase 7 (Homo sapiens) (UniProt Q93009) (assay: Inhibitors of USP1/UAF1: Hit Validation in USP7 Diubiquiting Gel Assay). Settings: USP7 K63 diubiquitin cleavage, SDS-PAGE gel densitometry.
Chain of Ubiquitin carboxyl-terminal hydrolase 7 (Homo sapiens) (Q93009 whole entry, looked up): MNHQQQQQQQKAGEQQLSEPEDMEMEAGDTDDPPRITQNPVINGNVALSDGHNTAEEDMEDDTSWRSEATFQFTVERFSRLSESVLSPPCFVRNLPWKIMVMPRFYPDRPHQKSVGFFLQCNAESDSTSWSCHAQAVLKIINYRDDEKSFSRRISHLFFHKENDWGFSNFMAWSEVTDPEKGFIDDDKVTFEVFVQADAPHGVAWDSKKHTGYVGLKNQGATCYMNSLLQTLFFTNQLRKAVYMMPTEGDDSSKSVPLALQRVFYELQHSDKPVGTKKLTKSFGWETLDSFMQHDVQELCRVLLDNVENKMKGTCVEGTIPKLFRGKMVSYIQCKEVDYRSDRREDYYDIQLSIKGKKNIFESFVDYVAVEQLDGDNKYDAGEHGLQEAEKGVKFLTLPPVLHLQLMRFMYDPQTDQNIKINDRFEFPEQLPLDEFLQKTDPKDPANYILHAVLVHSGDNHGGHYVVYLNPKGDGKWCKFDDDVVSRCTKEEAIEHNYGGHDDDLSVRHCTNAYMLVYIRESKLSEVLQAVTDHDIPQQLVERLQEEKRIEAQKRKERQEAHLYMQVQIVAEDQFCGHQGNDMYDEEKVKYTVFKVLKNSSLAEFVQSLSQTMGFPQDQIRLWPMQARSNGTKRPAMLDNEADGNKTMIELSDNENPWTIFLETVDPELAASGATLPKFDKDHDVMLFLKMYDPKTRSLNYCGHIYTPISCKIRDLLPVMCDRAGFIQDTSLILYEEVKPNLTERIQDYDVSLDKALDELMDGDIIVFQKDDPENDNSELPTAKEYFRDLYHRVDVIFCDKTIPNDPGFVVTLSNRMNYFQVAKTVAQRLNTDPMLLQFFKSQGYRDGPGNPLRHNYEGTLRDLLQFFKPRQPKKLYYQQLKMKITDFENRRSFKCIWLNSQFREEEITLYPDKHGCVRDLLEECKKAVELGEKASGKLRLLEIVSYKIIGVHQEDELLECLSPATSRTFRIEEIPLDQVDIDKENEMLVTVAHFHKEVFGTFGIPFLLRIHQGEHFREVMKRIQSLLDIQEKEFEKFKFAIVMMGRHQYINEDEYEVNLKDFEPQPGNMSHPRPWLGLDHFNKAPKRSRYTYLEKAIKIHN
Description: Deubiquitinating enzymes (DUBs) are a class of enzymes that can cleave isopeptide bond formed between the C-terminal carboxylate of ubiquitin and a lysine side-chain amino group on the target protein. Among them, ubiquitin specific proteases (USPs) constitute the largest DUB family. Human USPs are emerging as promising targets for pharmacological intervention because of their connection to a number of human diseases, including prostate, colon and breast cancer (1, 2), pediatric acute lymphoblastic leukemia (3), and familial cylindromatosis (4). The advantage of inhibiting USPs lies in the potential specificity of therapeutic intervention that can lead to better efficacy and reduce nonspecific side effects. In a collaboration between the University of Delaware and the NIH Chemical Genomics Center, a high-throughput screen assay was developed to screen for USP1/UAF1 inhibitors. This miniaturized assay has a fluorescent read-out and is used to screen the NIH Molecular Libraries Small Molecule Repository (MLSMR) in order to identify a small molecule that inhibits USP1. Follow-up assays have also been developed to further test the hits from the primary screen. This assay validates the hits identified from the primary screen using a USP7 diubiquiting gel assay. NIH Chemical Genomics Center [NCGC] NIH Molecular Libraries Probe Centers Network [MLPCN] MLPCN Grant: DA030552-01 Assay Submitter (PI): Zhihao Zhuang, University of Delaware 1. Priolo, C., et al. (2006) The isopeptidase USP2a protects human prostate cancer from apoptosis. Cancer Res 66, 8625-8632 2. Popov, N., et al. (2007) The ubiquitin-specific protease USP28 is required for MYC stability. Nat Cell Biol 9, 765-774 3. […]
The inhibition assay contains 5 nM USP7, 2 microM K63 linked diubiquitin, and inhibitors at varied concentrations (0.08 microM - 114 microM). […] The intensity of the individual diubiquitin and monoubiquitin band was quantified using Quantity One 4.3.1 (Biorad, Hercules, CA). The percentage of the conversion was determined and used to calculate the reaction rate. […]

Potency, active:
Cc1ccccc1-c1nc(NCc2cccs2)c2ccccc2n1 19.4 µM
FC(F)(F)c1ccccc1-c1nc(NCc2cccs2)c2ccccc2n1 37.8 µM
Cc1cccc(CNc2ccnc(-c3ccccc3C(F)(F)F)n2)c1 20.9 µM
